Test results published in publication PMC5540273 (PLoS ONE, 2017).

System: T1, RSK3(Kin.Dom.2-C-terminal)
T1 construct: gene RPS6KA2
Conditions: concentration: 1 μM, replicates: in singlicate; n = 1
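Note: KINOMEscan kinase panel screen.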

| SMILES | %Inh [%] |
| --- | --- |
| CNCc1ccc2nc(NC(=O)c3ccc(C(C)(C)C)cc3)cn2c1 | 0 |
| Nc1nccc(-c2c(-c3ccc(F)cc3)ncn2C2CCN(Cc3ccccc3)CC2)n1 [SB-219980] | 5 |
| CNc1nc(-c2ccc3c(N)n[nH]c3c2)cc(N2C[C@@H](C(=O)NC3CCCCC3)OC[C@H]2C)n1 [GSK2375584] | 6 |
| O=c1cc(N2CCOCC2)nc2n(Cc3cccc(Cl)c3Cl)c3ccccc3n12 [GSK2299009] | 0 |
| COc1ccc(Nc2nccc(N3CCC(NC(=O)C(C)c4ccc(Cl)cc4)C3)n2)cc1 (centres unmarked) [GSK1379735] | 0 |
| Cn1cnc2c(N)ncnc21 [SKF-97623] | 8 |
| Fc1ccc(-c2nc3n(c2-c2ccncc2)CCS3)cc1 [GI98581] | 11 |
| COC(=O)c1cccc(NC(=O)NC2CCN(c3ccnc(Nc4ccc(OC)cc4)n3)C2)c1 (centres unmarked) [GSK1379746] | 0 |
| Cn1cncc1-c1cc2c(Nc3ccc(OCc4ccccc4)cc3)ncnc2cn1 [GW281179] | 0 |
| CNC(=O)c1ccc(C)c(-n2c(C)cc(OCc3ccc(F)cc3F)c(Br)c2=O)c1 | 0 |
| CC(=O)c1c(C)c2cnc(Nc3ccc(N4CCNCC4)cn3)nc2n(C2CCCC2)c1=O | 0 |
| COc1ccc(CSc2nnc(-c3ccc4c(c3)CCO4)o2)cc1 | 5 |
| COc1ccc(CSc2nnc(-c3ccc4nccn4c3)o2)cc1C(F)(F)F | 6 |
| CN1c2ccc(-c3ccc(C(N)=O)cc3)cc2-c2[nH]ncc2S1(=O)=O | 41 |
